Pf Dd2 growth: blocks in vitro growth of P. falciparum Dd2; actives 4.3% (n = 120,000); P. falciparum Dd2 growth, SYBR Green, 72 h; Potency, µM (top dose mostly 28.9 µM), usual class: inhibitors; AID 1347417; active means well fitted inhibition curve with a large enough effect; further: nearly all actives have a fitted effect of over 65% in size
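Readout: SYBR Green fluorescence, 485 nm excitation, 535 nm emission, after ~16 h lysis at 37C. Before that, Dd2-infected red cells (2.5% hematocrit) grew 72 h with compound, 29 uM top final concentration.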
Hits are given with their value; 0 = inactive; [ ] = remark or other dose. This is one part of a sample in which hits are shown more often than they occur.

SMILES	Pf Dd2 growth
COc1ccc(-c2cnc3[nH]cc(CC(=O)N4CCNC(=O)C4)c3c2)cc1	7.94µM
CCCCC1CCC(C(=O)N2CC(=O)Nc3ccc(Br)cc3C2c2ccc(F)cc2)CC1 (stereo unspecified)	10µM
Cc1noc(C2CCCCCN2C(=O)c2ccnn2C)n1 (stereo unspecified)	0
COC(=O)[C@H](Cc1ccc(OC)cc1)NC(=O)[C@@H]1CN(C(=O)c2cccc(F)c2)CCN1C(C)=O	0
CNC(=O)[C@@H]1C[C@H](n2cc(CNC(=O)Nc3cc(F)ccc3F)nn2)CN1	0
Cc1ccc(C(=O)N2CCc3sc(C(=O)O)cc3C2)cc1	0
CCN1CCN(CCCNC(=O)c2cnn(-c3ccc(C)cc3)c2C2CCN(C(=O)OC(C)(C)C)CC2)CC1	0
COc1ccccc1CNC(=O)c1ccc(Cn2ccn3nc4c(c3c2=O)CCCC4)cc1	0
COc1ccccc1CCC(=O)N1[C@@H]2CC[C@H]1CC(NC(=O)c1cnc(C)cn1)C2 (stereo partly specified)	0
O=C1NC(=NC2CCCCC2)C2(CCN(Cc3ccc(F)cc3)CC2)N1c1cccnc1	0
Cc1c(C(=O)N2CCCC2)oc2c1-c1nn(CC(=O)NCc3cccc(F)c3)cc1CC2	0
COc1cc2c(cc1CCc1ccccc1)N(C(=O)CC(C)C)CC21CCN(C(C)=O)CC1	4µM
Cc1nc(-c2ccco2)cc([C@H]2CN3CC[C@H]2C[C@@H]3CNC2CCOCC2)n1	11µM
Cc1ccc(C2Cn3nnc(-c4noc(-c5ccncc5)n4)c3CO2)cc1 (stereo unspecified)	0
CNC(=O)[C@@H]1CN(Cc2ccccc2C(F)(F)F)C[C@H]1CO	0
Cc1ccc(-n2ncc(C(=O)NCCCN3CCN(C)CC3)c2C2CCN(C(=O)OC(C)(C)C)CC2)c(C)c1	0
CCn1nccc1C(=O)NCCC1CCN(C(=O)Nc2ccccc2)CC1	0
COC(=O)[C@H](Cc1ccc(OC)cc1)NC(=O)[C@H]1CN(S(=O)(=O)c2ccccc2)CCN1C(=O)NC1CCCCC1	11µM
COCCN1C(=O)[C@H]2CN(Cc3ccc(C)cc3)C[C@H]2C1=O	0
Cc1ccc(-c2cccc(C=O)c2)cc1Cl	0
CCCN(CCC)C(=O)C1COC2(CCCCC2)N1C(=O)c1ccccc1 (stereo unspecified)	0
CN1CCNc2cc(NCc3ccccc3)ncc2C1	0
O=C(CCC1CCCC1)N1CCc2c([nH]c3ccccc23)C1c1ccc(F)cc1 (stereo unspecified)	11µM
CN1CCC(N2CCN(S(=O)(=O)c3ccc(F)cc3)CC2)C1=O (stereo unspecified)	0
CN(C)Cc1ccc(-c2cc3c(ccn3Cc3ccncc3)c(N3CCOCC3)n2)cc1	11µM
SMILES	Pf Dd2 growth
O=C1CN(C(=O)Cc2ccccc2)C(c2ccc(F)cc2)c2cc(Br)ccc2N1 (stereo unspecified)	0
COc1ccc(NC(=O)N2CCC3(CC2)CC(N(C(=O)NC(C)C)C2CC2)CCO3)cc1 (stereo unspecified)	0
CCOc1ccc(C2Cn3nnc(-c4nc(-c5ccccc5Cl)no4)c3CO2)cc1 (stereo unspecified)	0
O=C(NCc1cccc(Br)c1)c1ccc(NC(=O)N2CCCCc3ccccc32)cc1	0
O=C(NCc1cccs1)c1cc2n(n1)CC(c1ccc(Cl)cc1)OC2 (stereo unspecified)	0
COc1ccc(-c2cc(N3CCC(NC(=O)c4ccc(C)c(C)c4)C3)n[nH]2)cc1 (stereo unspecified)	0
Cc1nn(-c2ccccc2[N+](=O)[O-])c(C)c1[C@@H]1C=C[C@@H](NCc2ccco2)C1	11µM
COc1cccc(C(=O)Nc2cccc(-c3nnc4n3CCCC4)c2)c1	5.6µM
Cc1ncoc1C(=O)N1CC[C@H](CO)[C@H](NC(=O)c2ccccc2)C1	0
O=C1NCCCCCCN(C(=O)c2ccco2)[C@H]2C[C@H](c3nc(Cc4ccccc4)no3)C[C@@H]12	7.9µM
CCc1cc(=O)n(CC(=O)Nc2ccccc2C)c(-c2ccccc2)n1	10µM
O=C(NC1CCS(=O)(=O)C1)C1CCCCC(=O)N1Cc1ccccc1 (stereo unspecified)	0
COc1ccccc1CN(Cc1ccccc1C)C(=O)[C@H]1CCC[C@H](O)C1	0
CN(C)C(=O)c1cc(-c2ccc(S(C)(=O)=O)cc2)nc2c1cnn2C	0
COC(=O)c1cccc(NC(=S)N[C@@H]2C=C[C@@H](c3c(C)nn(-c4ccc(F)cc4)c3C)C2)c1	0
CCN(C(=O)C(Cc1ccccc1)NS(=O)(=O)c1cccc2nsnc12)c1ccccc1 (stereo unspecified)	0
COC(=O)C(C)Sc1ncnc2c1c(-c1ccccc1)cn2-c1ccc(F)cc1 (stereo unspecified)	5.62µM
COc1ccc2cc(C3CN(C(=O)c4ccc(C)cc4OC)CCO3)ccc2c1 (stereo unspecified)	0
CCc1cc(=O)n(CC(=O)Nc2ccc(OC)c(OC)c2)c(-c2cccc(F)c2)n1	0
O=C1CCN(C(=O)[C@@H]2CCCN2C(=O)NCCc2ccccc2)CCCCCCN1	0

Bioassay records (PubChem)
